An excerpt weighted towards active compounds, which were near 3.6% of everything screened.
mHTT-CaM PPI inh = mutant huntingtin-calmodulin interaction inhibitors – biochemical, AlphaScreen, primary screen | AlphaScreen His-mHTT/GST-CaM binding, luminescence | inhibition, % at 15 µM | 190,000 compounds, 3.6% hits
Pf apPOL block = Pf-apPOL inhibitors, biochemical, fluorescence; Plasmodium falciparum apicoplast DNA polymerase (apPOL); Recombinant Pf-apPOL, molecular beacon fluorescence, 1.5 h; inhibition, % at 10 µM; 210,000 compounds, 0.25% hits
Numbers stand for hits; – = inactive; · = no result given; + = active, no number. Rule as the data show it: active = inhibition above about 50%; inactive = the rest.

SMILES | mHTT-CaM PPI inh | Pf apPOL block
COc1cc(OC)cc(C2=Cc3ccccc3C(CC(C)=O)N2c2ccc(-c3cncnc3)cc2)c1 (stereo not drawn) | 50 | –
Cc1nn(C(=O)CCN2C(=O)c3ccccc3C2=O)c(C)c1Br | – | 71
COc1ccccc1NC(=O)CSc1ccc(Cl)cc1Cl | – | –
Oc1ccc(CNc2ccc3cn[nH]c3c2)cc1 | – | –
CCSc1nnc(NC(=O)c2ccc(N3CCCC3)nn2)s1 | – | –
COc1ccc(N2CC(c3nnc(NC(=O)Cc4cccc(F)c4)o3)CC2=O)cc1 (stereo not drawn) | – | –
Cc1cccc(-c2cc3n(n2)CCCN(C(=O)c2cccc(C#N)c2)C3)c1 | – | –
CC1CCN(c2ccc(/C=C3/SC(=N)NC3=O)cc2[N+](=O)[O-])CC1 | – | –
CCN(CCNC(=O)CN1N=C(c2ccc(Cl)cc2)CCC1=O)c1ccccc1 | 65 | –
O=C1[C@H]2CCC=C[C@H]2[C@H](c2ccccc2Br)N1Cc1ccccc1 | – | –
Cc1cccc(C)c1NC(=O)c1cc2n(n1)C(C(F)(F)F)CC(c1ccco1)N2 (stereo not drawn) | – | –
COc1cccc(C(=O)Nc2c3c(nn2-c2ccccc2C)CSC3)c1 | – | –
NC(=O)c1ccc(NS(=O)(=O)c2ccccc2[N+](=O)[O-])cc1 | – | –
O=C(NCc1nc(-c2ccc(C(F)(F)F)cc2)no1)c1ccccc1 | · | –
COc1cccc(/C=C2\C(=O)Nc3ccc(Br)cc32)c1OC | 89.0 | –
O=C(Cn1nc(-c2ccco2)ccc1=O)NCc1ccco1 | – | –
O=C1CCN(Cc2ccccc2)CCN1[C@H](COc1ccccc1)c1ccccc1 | 85 | –
O=c1c2ccccc2nc2c3ccccc3c(NCc3ccccn3)nn12 | 81 | –
COc1ccc(-n2nc(C(=O)NCC(=O)N(C)Cc3ccccc3)c3ccccc3c2=O)cc1 | 66 | –
O=C(NCc1ccccc1F)C1CCc2sc(C(=O)N3CCCCC3)cc2C1 (stereo not drawn) | – | –
CC(=O)Nc1ccc(S(=O)(=O)NCC(c2ccc3c(c2)CCCN3C)N(C)C)cc1 (stereo not drawn) | – | –
Cc1oc2c3c(ccc2c(=O)c1-c1ccccc1)OCN(Cc1ccccn1)C3 | 69 | –
Oc1ccc2ccccc2c1SSc1c(O)ccc2ccccc12 | 100 | –
COc1ccc(-n2ccn3cc(-c4ccccc4C)nc3c2=O)cc1 | – | –
O=C(Nc1c2c(nn1-c1ccc(F)cc1)CS(=O)(=O)C2)c1cccs1 | – | –
SMILES | mHTT-CaM PPI inh | Pf apPOL block
O=C1OC(c2ccccc2Cl)=N/C1=C\C=C\c1ccccc1 | 53 | –
Cc1ccc(-c2ncc(C(=O)Nc3ccccc3Cl)c(-c3ccncc3)n2)cc1 | – | 56
COc1cc(OC)c(CNc2ccc3cn[nH]c3c2)cc1Br | 55 | –
Cc1ccc(C2C(C#N)=C(N)OC3=C2C(=O)c2ccccc23)s1 (stereo not drawn) | – | –
COc1ccc(C2CC(c3ccc(F)cc3)=NN2C(=O)CN2CCC(C)CC2)cc1 (stereo not drawn) | – | –
Cc1cccc(CNC(=O)c2nn(C)c3c2CN(C(=O)c2cccc(C)c2)CC3)c1 | 74.3 | –
O=C1C(N2CCCN(S(=O)(=O)c3cccc4nsnc34)CC2)CCN1CC1CC1 (stereo not drawn) | – | –
COc1cc([N+](=O)[O-])cc2c1NC(c1cccc(Cl)c1Cl)C1CC=CC21 (stereo not drawn) | – | –
CCC(C)NC(=O)C1(C)CCC(=O)N1Cc1cc(OC)ccc1OC (stereo not drawn) | – | –
CCCC1=NN2C(=N)/C(=C/c3cc(Br)ccc3OC)C(=O)N=C2S1 | – | –
CC1(C)CC2CC(C)(CN2C(=O)C2CCN(CC3CC=CCC3)CC2)C1 (stereo not drawn) | – | –
O=C(Nc1cc(Cl)cc(Cl)c1)c1ccc(F)c(S(=O)(=O)N2CCc3ccccc3C2)c1 | – | –
O=C(Nc1nnc(-c2ccno2)o1)c1ccc2ncsc2c1 | 90.0 | 57.1
O=C(/C=C/c1ccco1)Nc1cccc(NC(=O)c2cccs2)c1 | – | –
Cc1c(-n2cccc2)cc2c(c1[N+](=O)[O-])C(C)(C)CC2(C)C | · | –
CCN(CCCNC(=O)c1nn(-c2ccccc2OC)c(=O)c2ccccc12)c1cccc(C)c1 | 62 | –
CC(C)C(=O)N1CCC(CCOc2cccc(F)c2)CC1 | – | –
CCC(C)NC(=O)c1cnn2c(C)c(Cc3ccccc3C)c(C)nc12 (stereo not drawn) | 87 | –
CC(C)CC(C(O)=C(C#N)c1nc2ccccc2[nH]1)N1C(=O)c2ccccc2C1=O (stereo not drawn) | 92 | –
Cc1ccc(N2CCN(C(=O)CN3CCc4ccccc4C3C(=O)N(C)C)CC2)cc1 (stereo not drawn) | – | –
O=C(Cc1c(F)cccc1Cl)N1CCCC1c1ccc(F)cc1 (stereo not drawn) | – | –
Cn1cc(S(=O)(=O)Nc2cccc(Cl)c2)c2cccnc21 | – | –
Cc1cc(C)c2c(=O)[nH]c(SCC(=O)c3ccc(O)c(O)c3)nc2n1 | – | –
COC(=O)C(C)Oc1ccc2c(c1)OC(=Cc1ccccc1Br)C2=O (stereo not drawn) | – | –
COc1ccc([C@H]2C[C@@H](O)[C@H](n3cc(COC(=O)c4ccccc4)nn3)CN2Cc2cccs2)cc1 | – | –
SMILES | mHTT-CaM PPI inh | Pf apPOL block
O=C(CNc1ccccc1Cl)c1ccccc1 | 100.2 | –
COCCCn1c(=N)c(S(=O)(=O)c2ccc(Cl)cc2)cc2c(=O)n3ccccc3nc21 | – | –
Cc1cccc(-n2nc(C)c3sc(N4CCCN(C(=O)C5CCCCC5)CC4)nc32)c1 | 67.8 | –
O=C(Nc1nc(-c2ccc(Cl)cc2)cs1)c1cncc(Br)c1 | 53 | –
O=C1OC2(CCCCC2)OC(=O)C1=CNc1nc(-c2cc3ccccc3oc2=O)cs1 | – | –
O=C1NC2(CCCN(C(=O)C3CCC3)C2)N=C1c1ccccc1 (stereo not drawn) | – | –
COc1ccc(C2=C(Nc3ccc(C(N)=O)cc3)c3ccccc3C2=O)cc1 | – | –
Cc1ccc(C(=O)N2CCN(c3ccccc3F)C(=O)C2C)cc1 (stereo not drawn) | – | –
CCNC(=O)C1CCc2nc(N3CCN(C(=O)C(C)C)CC3)sc2C1 (stereo not drawn) | – | –
CS(=O)(=O)N1CCN(C(=O)CCc2csc(NC(=O)c3cccs3)n2)CC1 | – | –
Cc1ccc(N2CCC(NC(=O)Nc3cccc(C)c3C)C2=O)cc1 (stereo not drawn) | – | –
OC(COc1ccc(C23CC4CC(CC(C4)C2)C3)cc1)C[N+]1(Cc2ccccc2)CCOCC1 (stereo not drawn) | 100 | –
Cc1cc(C)nc(NS(=O)(=O)c2ccc(NC(=O)C3C(C=C(Cl)Cl)C3(C)C)cc2)n1 (stereo not drawn) | 67 | –
C#CCOc1c(Br)cc(/C=C2\C(=O)ON=C2C)cc1OCC | – | –
O=C1N=C(N2CCCCC2)S/C1=C\c1cccs1 | – | –
O=C(Nc1ccc(N2CCCCC2)cc1)c1ccccc1[N+](=O)[O-] | – | –
CC1=C(C(=O)Nc2ccc(Cl)cc2)C(c2cccc([N+](=O)[O-])c2)n2c(nc3ccccc32)N1 (stereo not drawn) | 72.0 | –
Cc1cc2[nH]c(C(=O)Nc3cccc(Cl)c3C)c(CN3CCOCC3)c2s1 | – | –
O=C1CSC(c2cn(-c3ccccc3)nc2-c2ccc(Cl)cc2)N1Cc1ccco1 (stereo not drawn) | 90.0 | –
Cc1cc(C)n2nc(SCC(=O)Nc3ccc(C)c(Cl)c3)nc2n1 | 51.0 | –
O=C(NCc1ccc(Cl)cc1)C1CCN(C(=O)c2cccs2)CC1 | – | –
Cc1[nH]c2ccccc2c1CN1CCc2ccccc2C1 | 62 | –
